EPAC2 antag – antagonists of human EPAC2. Q8WZA2. EPAC2 GEF exchange of Rap1B-BODIPY-GDP, fluorescence. Potency, µM (top dose mostly 114 µM), for the others: top-dose activity, negative = inhibition, usual class: inhibitors. hit rate 0.18% among 360,000. AID 720708; also: potency is read from the fitted curve at half-maximal effect; % is scaled to controls: 0 for no effect and ±100 for the full control effect; nearly all actives have a fitted effect of over 45% in size
USP1 inh – inhibitors of human USP1/UAF1 deubiquitinase. O94782. hit rate 0.23% among 390,000. Potency, µM (top dose mostly 57.1 µM), for the others: at the highest dose activity change, negative = inhibition, actives largely listed as inhibitors. AID 743255. recombinant USP1/UAF1, Ub-Rhodamine cleavage fluorescence; also: potency is read from the fitted curve at half-maximal effect; % is scaled to controls: 0 for no effect and ±100 for the full control effect; nearly all actives have a fitted effect of over 60% in size
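High-throughput fluorogenic screen: 1nM USP1/UAF1 complex, Ub-Rho substrate 150nM final, 50mM HEPES pH 7.8 with 0.5mM EDTA, 0.1 mg/ml BSA, 1mM TCEP and 0.01% Tween-20.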
FBPA coupling cs – inhibits coupling enzyme system, counter-screen for aldolase hits; coupling enzyme system counterscreen, AmpLite Red fluorescence; activity change, negative = inhibition, % at 58.2 µM, hits read low; hit rate 0.67% among 290,000; in the data active = activity change below about -30%; also: % is scaled to controls: 0 for no effect and ±100 for the full control effect
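Activity here indicates interference with the coupling reaction, not aldolase inhibition. Compounds at 57.5 uM final met coupling enzymes for 10 min at RT; substrate and AmpLite Red detection followed, with a 525/598 nm fluorescence read after 20 min.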
EPAC2 agonist – EPAC2 (human) agonism | EPAC2 activation, biochemical qHTS; response scale: 100% = 6.5 mM cAMP response | hit rate 0.079% among 360,000 | Q8WZA2 | Potency, µM (highest dose often 154 µM), inactives show at the top dose activation, usual class: activators; also: potency is read from the fitted curve at half-maximal effect; nearly all actives have a fitted effect of over 50% in size
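Each well held 100 nM EPAC2, 250 nM RAP1B-BODIPY-GDP and 50 uM GDP. Fluorescence, read at 5-min intervals to 30 min, was referenced to a 6.5 mM cAMP positive control.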
EPAC1 antagonist – blocks human EPAC1 exchange factor; EPAC1 GEF assay, Rap1b-BODIPY-GDP exchange fluorescence; Potency, µM (top dose mostly 115 µM), without a hit: at the top dose activity change, negative = inhibition, hits mostly inhibitors; hit rate 0.14% among 360,000;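 also: potency is read from the fitted curve at half-maximal effect; plate controls were vehicle for no effect and positive control for full effect; nearly all actives have a fitted effect of over 50% in size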
EPAC1 agonist – agonists of human EPAC1. O95398. EPAC1 agonist qHTS, biochemical assay; response scale: 100% = response to 6.5 mM cAMP. Potency, µM (top dose mostly 154 µM), for inactives: at the highest dose activation, actives largely listed as activators. hit rate 0.073% among 360,000. AID 720707; also: potency is read from the fitted curve at half-maximal effect; nearly all actives have a fitted effect of over 60% in size
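Multi-concentration qHTS readout: loss of Rap1B-bound BODIPY-GDP fluorescence driven by 100 nM EPAC1 with excess GDP (50 uM), monitored kinetically at room temperature; agonist response expressed relative to 6.5 mM cAMP.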
Numbers without * were called inactive; u = inconclusive; x = no result shown. This is a sample that favours compounds with a hit; in the whole collection about 0.87% have one here. Unless noted, calls follow the shape of the dose curve; as a rule, active = well fitted curve in the direction sought with a large enough effect; inconclusive = small, poorly fitted or top-dose-only effect, or another doubt; inactive = no such curve, though single readings can be large; an effect the other way counts as inactive or inconclusive.

SMILES | EPAC2 antag | USP1 inh | FBPA coupling cs | EPAC2 agonist | EPAC1 antagonist | EPAC1 agonist
COc1ccc(S(=O)(=O)Nc2cc(SCC(=O)O)c(O)c3ccccc23)cc1 | 3% | 32µM* | -47* | 5% | 79µM* | 19%
COc1cc(CN2C(=O)C(C)ON=C2c2ccccc2F)cc(OC)c1 (stereo not given) | 32µM* | x | x | 3% | -3% | -5%
Brc1ccc(-c2csc(-c3c[nH]c4ccccc34)n2)cc1 | -4% | -26% | 0 | 40µM* | -5% | 16%
O=C(C1CCCCC1)N1CCC(c2nc3c(nnn3Cc3ccccc3Cl)c(=O)[nH]2)CC1 | -1% | -19% | x | -6% | 7% | -1%
N#C/C(=C\c1ccc(OCc2ccccc2)cc1)C(=O)Nc1nc2c(s1)CCN(Cc1ccccc1)C2 | 37% | -18% | 0 | -8% | 5% | -4%
Cc1oc(/N=C/c2c(O)ccc3ccccc23)c(C#N)c1C | x | x | -30* | x | x | x
CCOC(=O)C1=C(C)NC(=O)C1CC(=O)Nc1ccccc1 (stereo not given) | x | x | -42* | x | x | x
c1ccc2c(-c3csc(-c4ccncc4)n3)c[nH]c2c1 | 17% | -26% | -3 | 5% | 10% | -7%
CCCn1c(O)c(N=Nc2ccc3ccccc3n2)c2ccccc21 | 68% | -17% | 2 | 89µM* | 1% | -5%
COc1c(F)c(F)c(C(=O)Nc2cccc(Cl)c2N2CCOCC2)c(F)c1F | 6% | -8% | -1 | -3% | -2% | 0%
C=CCN1C(=O)C(Cc2ccc(SC(F)F)cc2)SC1=Nc1ccc(C(=O)O)cc1 (stereo not given) | -5% | -16% | 3 | -3% | 4% | -10%
O=C(NCc1ccoc1)c1ccc(NC(=O)c2ccccc2Cl)cc1 | -5% | 1% | -1 | 12% | -11% | 4%
Cc1cccc(NC(=O)c2ccc(-n3cccn3)c([N+](=O)[O-])c2)c1 | 3% | -25% | -33* | -6% | 19% | 13%
CN1CCc2c(n(CC(O)CNCc3ccccc3)c3ccccc23)C1=O (stereo not given) | 4% | u | -24 | 1% | -2% | -4%
CSc1nnc(-c2ccco2)c(-c2ccco2)n1 | 0% | -22% | -34* | 0% | -4% | 0%
Cc1[nH]c2ccc3ncccc3c2c1C | 8% | -13% | -39* | -6% | -14% | 2%
O=C(c1ccccc1)c1coc2ccc(O)c(Cl)c12 | -11% | -2% | 2 | 13% | u | 19%
CCOc1cc(N2CCOCC2)c(OCC)cc1NC(=O)COC(=O)[C@@H]1CCCN1S(=O)(=O)c1ccccc1F | 2% | -21% | -31* | -2% | 11% | -8%
Cc1nc2ccc(Cl)cc2nc(C)/c1=N\O | 18% | u | -33* | u | -1% | 12%
O=C(CSc1ncnc2[nH]ncc12)Nc1cccc(Oc2ccccc2)c1 | 3% | -22% | 1 | 32µM* | u | 89µM*
CC1CCC(NC(=O)CCNS(=O)(=O)c2ccccc2)CC1 (stereo not given) | 1% | -7% | x | 6% | 11% | -8%
COc1ccc(C(CNC(=O)c2cc(S(=O)(=O)Nc3cccc(C)c3)ccc2C)N2CCOCC2)cc1 (stereo not given) | -9% | -23% | x | -4% | 7% | 3%
O=[N+]([O-])c1ccc(Sc2n[nH]c(-c3ccccc3)n2)nc1 | -1% | -4% | -2 | 3% | 3% | 16%
Oc1ccc(NCc2ccc(OCc3ccccc3)cc2)cc1 | -16% | 3.2µM* | -10 | 20% | u | 9%
O=C(c1ccc(N2CCCCS2(=O)=O)cc1)N1CCN(c2ccc(N3CCOCC3)nn2)CC1 | 8% | -24% | 0 | 6% | -5% | 6%
SMILES | EPAC2 antag | USP1 inh | FBPA coupling cs | EPAC2 agonist | EPAC1 antagonist | EPAC1 agonist
COc1ccc(NC(=O)CN(c2ccccc2OC)S(=O)(=O)c2cccs2)cc1Cl | -14% | -6% | x | 6% | -26% | 7%
CC1=NN(c2ccccc2)C(=O)/C1=C\c1ccc(Oc2ccc([N+](=O)[O-])cc2[N+](=O)[O-])cc1 | 2% | u | -16 | 3% | 79µM* | 11%
COCC(=O)Nc1cc(C)cn(Cc2ccc(F)cc2)c1=O | 4% | -23% | -2 | 1% | 9% | -1%
COc1ccc(NC(=O)NNC(=O)c2ccc3ccccc3c2O)cc1OC | 0% | -11% | x | 6% | -28% | 3%
O=C(CSc1nc(O)cc(=O)n1-c1ccccc1)Nc1ccc2c3c(cccc13)CC2 | 1% | -4% | -2 | 4% | 79µM* | -2%
COc1cc2c(cc1OC)-c1cc3ccc4c(c3c[n+]1CC2)OCO4 | 3% | 25µM* | -44* | u | 6% | u
CC1=C(C(=O)N2CCOCC2)CC(CC(=O)NC2CC2)C(=O)N1Cc1ccc(F)cc1 (stereo not given) | 8% | x | x | 11% | 6% | 17%
CCSC1=N/C(=C\C=C2/Oc3ccccc3N2CC)C(=O)S1 | 22% | u | -6 | 18% | -1% | 14%
Cc1nnc(C)c2c(C)n(-c3ccccc3N)c(C)c12 | 0% | -16% | -40* | 4% | -4% | 7%
COc1cc2c(cc1OC)C1(C)N(CC2)C(C(C)=O)=NN1c1ccc(Cl)cc1 (stereo not given) | 25µM* | -14% | -7 | 18% | -21% | 15%
CN(C)NC(=S)Nc1ccc2nc(-c3ccccn3)c(-c3ccccn3)nc2c1 | -10% | -3% | -17 | 7% | -1% | 12%
CC1(OC(=O)C2CCCC2)C(=O)C=C2C=C(c3ccsc3)N(CCCCO)C=C2C1=O (stereo not given) | -6% | u | -37* | -2% | 8% | -15%
O=C(Cn1nc(-c2ccccc2)ccc1=O)Nc1ccc(N2CCN(C(=O)c3ccccc3)CC2)cc1 | -4% | 3% | 4 | 0% | -11% | 2%
CCCn1nc([N+](=O)[O-])c(C(C#N)c2nc3ccccc3o2)c(Cl)c1=O (stereo not given) | 56µM* | -25% | 1 | -28% | -17% | -10%
N#Cc1cc([N+](=O)[O-])ccc1NCCCn1ccnc1 | 5% | -9% | -1 | 6% | 2% | 4%
CCOC(=O)C1CCN(C(=O)c2ccc(OCC(=O)N3CCOCC3)c(OC)c2)CC1 | 0% | -3% | x | 17% | 2% | 5%
O=C1CCC/C(=N/NC(=O)c2ccc(CN3c4cccc5cccc(c45)S3(=O)=O)cc2)C1 | -2% | -15% | 0 | 0% | 20% | 3%
COc1ccc(-c2cc3ccccc3c(=O)o2)cc1 | -6% | x | -8 | 15% | -10% | 2%
CC1=NN2C(=N)/C(=C\c3cc(C)n(-c4ccc(C)cc4)c3C)C(=O)N=C2S1 | 11% | -19% | 4 | -4% | -9% | 0%
N#C/C(=C\c1ccc(N2CCOCC2)o1)c1ccccc1 | -1% | u | -44* | 13% | 6% | 17%
O=C(O)C1Nc2c(Cl)cc(Cl)cc2C2C=CCC12 (stereo not given) | -2% | u | 3 | 1% | 18µM* | 5%

Bioassay records (PubChem)
